From PubChem BioAssay (NCATS) come the findings set out here.

Where “and” joins values, the source holds several entries; their conditions need not be identical. Equal entries are not always repeated. Records with an inconclusive call do not appear. Where a structure was tested more than once in an assay, its records may differ in their call. Calls of active or inactive are those of the source. Calls come from the whole dose curve; as a rule, active = well fitted curve in the direction sought with a large enough effect; inconclusive = small, poorly fitted or top-dose-only effect, or another doubt; inactive = no such curve, though single readings can be large; an effect the other way counts as inactive or inconclusive.

Assay [1] deals with Alpha-galactosidase A (Homo sapiens) (UniProt P06280). Nature of the assay: Counterscreen for Glucocerebrosidase Inhibitors: qHTS Assay for Human alpha-Galactosidase at pH 4.5 (AID 992). In short, it runs like this:
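Concentration-response curves (0.7 nM to 77 uM final) were modeled with the Hill equation to give AC50. Reactions: 2 nM enzyme, 80 uM fluorogenic alpha-galactoside, pH 4.5 citric acid buffer, 20 min, room temperature.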

Assay [2] deals with alpha-glucosidase (Oryza sativa, rice) (UniProt Q653V4). Nature of the assay: Counterscreen for Glucocerebrosidase Inhibitors: qHTS Assay for Rice alpha-Glucosidase at pH 5.0 (AID 997). In short, it runs like this:
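Rice alpha-glucosidase (4 nM final) with 400 uM 4-methylumbelliferyl-alpha-D-glucopyranoside in citrate buffer pH 5.0, 20 min at room temperature, stopped at pH 10; fluorescence 365/440 nm, compounds 0.7 nM–77 uM, AC50 from Hill fits.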
(The purpose of a counterscreen is to sort out artefacts and off-target activity.)

Assay [3] addresses Alpha-galactosidase (Coffea arabica) (UniProt Q42656). As to the kind of experiment: Counterscreen for Glucocerebrosidase Inhibitors: qHTS Assay for Coffee Bean alpha-Galactosidase at pH 5.9 (AID 998). The method, boiled down: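 Compounds were titrated from 0.7 nM to 77 uM against green coffee bean alpha-galactosidase (2 nM) using 80 uM fluorogenic 4-methylumbelliferyl substrate. After 20 min at room temperature, reactions were stopped at pH 10 and read by fluorescence.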

The nature of assay [4]: Cell Viability - LYMP2-023 (AID 975). Note: nearly all actives have a fitted effect of over 55% in size. Note: potency is the fitted concentration of half-maximal effect. In short, it runs like this:
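2500 cells/well, 5 hr 37 C; cpd 24 hr 37 C; CellTiter-Glo, 30 min RT; luminescence. qHTS conc-response, Hill fit -> AC50. Pos ctrl tetraoctylammonium bromide.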

The nature of assay [5]: Cell Viability - LYMP2-025 (AID 976). Note: potency is the fitted concentration of half-maximal effect. The method, boiled down:
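Seed 2500 LYMP2-025 cells/well; 5 hr at 37 C; add compound; 24 hr at 37 C; add CellTiter-Glo; 30 min RT; read luminescence. AC50 from Hill-modelled concentration-response.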

The nature of assay [6]: Cell Viability - LYMP2-002 (AID 977).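 Note: compound exposure lasted 24 h at 37 °C.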 Note: potency is the fitted concentration of half-maximal effect. The method, boiled down: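 Cytotoxicity is scored as concentration-dependent loss of cellular ATP in a human lymphoblastoid line after 24 hr compound treatment at 37 C. AC50 is obtained by modelling concentration-response data with the Hill equation.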
Assay [7] in a line: Cell Viability - LYMP2-006 (AID 978). Note: nearly all actives have a fitted effect of over 60% in size. Note: potency is the fitted concentration of half-maximal effect. The method, boiled down:
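In this cytotoxicity screen, the human lymphoblastoid line grew in complete medium with test compounds for 24 hr at 37 C. Cellular ATP served as the viability signal.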

Assay [8] in a line: Cell Viability - LYMP2-007 (AID 979).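 Note: cells exposed to compound for 24 h before reading; nearly all actives have a fitted effect of over 60% in size.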 Note: potency is the fitted concentration of half-maximal effect. In short, it runs like this:
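Luminescent ATP signal (CellTiter-Glo) serves as the viability read-out after 24 hr compound treatment of lymphoblastoid cells in complete medium at 37 C. Concentration-response data were fitted to the Hill equation to give AC50 values.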

Assay [9] in a line: Cell Viability - LYMP2-008 (AID 980). Note: nearly all actives have a fitted effect of over 60% in size. Note: potency is the fitted concentration of half-maximal effect. In short, it runs like this: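 qHTS, human lymphoblastoid line, 2500 cells/well; 5 hr preincubation, 24 hr compound, 37 C. CellTiter-Glo ATP luminescence. AC50 via Hill equation. Tetraoctylammonium bromide positive control.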
Assay [10] can be described thus: Cell Viability - LYMP2-010 (AID 981). Note: nearly all actives have a fitted effect of over 55% in size. Note: potency is the fitted concentration of half-maximal effect. In short, it runs like this: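 Luminescent ATP signal (CellTiter-Glo) served as the viability read-out. Cells of the human lymphoblastoid line were treated with compound over a concentration range for 24 hours at 37 C, and AC50 values came from Hill-equation modeling.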
Assay [11] is described as follows: Cell Viability - LYMP2-012 (AID 982).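 Note: cellular ATP by luciferase luminescence where a drop means cytotoxicity; cells exposed to compound for one day before reading; nearly all actives have a fitted effect of over 55% in size.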 Note: potency is the fitted concentration of half-maximal effect.
Assay [12] is described as follows: Cell Viability - LYMP2-016 (AID 984). Note: nearly all actives have a fitted effect of over 55% in size. Note: potency is the fitted concentration of half-maximal effect. In short, it runs like this: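 Concentration-dependent ATP depletion measured in LYMP2-016 lymphoblastoid cells, 24 h, 37 C; luciferase-based luminescent detection; Hill-equation AC50.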
The nature of assay [13]: Cell Viability - LYMP2-020 (AID 986). Note: nearly all actives have a fitted effect of over 55% in size. Note: potency is the fitted concentration of half-maximal effect. The method, boiled down:
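Luminescent ATP signal (CellTiter-Glo, 30 min at room temperature) is the read-out after 24 h compound treatment of lymphoblastoid cells at 37 C. AC50 values come from Hill-equation fits across concentrations.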

The nature of assay [14]: Cell Viability - LYMP2-026 (AID 989). Note: nearly all actives have a fitted effect of over 50% in size. Note: potency is the fitted concentration of half-maximal effect. The method, boiled down: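 Luminescent ATP signal (CellTiter-Glo, 30 min room temperature) measures viable lymphoblastoid cells after 24 hr compound treatment at 37 C. Decreased ATP reflects acute toxicity; AC50 values come from Hill-equation modeling.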
Assay [15] in a line: Cell Viability - LYMP1-002 - Assay at 24 hr (AID 993). Note: potency is the fitted concentration of half-maximal effect. In short, it runs like this: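 Cells plated 2500/well, 5 hr 37 C; compounds added, 24 hr 37 C; CellTiter-Glo added, 30 min RT; luminescence read. Tetraoctylammonium bromide positive control. Hill-equation AC50.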
Assay [16] in a line: Cell Viability - LYMP1-002 - Assay at 40 hr (AID 994). Note: nearly all actives have a fitted effect of over 60% in size. Note: potency is the fitted concentration of half-maximal effect. In short, it runs like this: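 Luminescent ATP signal served as the viability readout, with decreases taken as toxicity. Cells were treated with compounds across a concentration range for 40 hours at 37 C, and AC50 values came from standard Hill modeling.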
The nature of assay [17]: Cell Viability - LYMP2-018 (AID 985).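 Note: compound exposure lasted 24 hr at 37 °C; nearly all actives have a fitted effect of over 50% in size.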 Note: potency is the fitted concentration of half-maximal effect. In short, it runs like this:
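Luminescent ATP signal (CellTiter-Glo, read after 30 min at room temperature) reports viable cells after 24 hr compound treatment at 37 C. Concentration-response data were fitted to the standard Hill equation for AC50.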

The nature of assay [18]: Cell Viability - LYMP2-024 (AID 988). Note: nearly all actives have a fitted effect of over 60% in size. Note: potency is the fitted concentration of half-maximal effect. The method, boiled down:
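Steps: seed 2500 cells/well, 5 hr 37 C; add compound, 24 hr 37 C; add CellTiter-Glo, 30 min room temperature; read luminescence. AC50 derived by Hill modelling of concentration-dependent ATP loss.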

Alpha-galactosidase A (Homo sapiens), sequence (P06280 whole entry, looked up): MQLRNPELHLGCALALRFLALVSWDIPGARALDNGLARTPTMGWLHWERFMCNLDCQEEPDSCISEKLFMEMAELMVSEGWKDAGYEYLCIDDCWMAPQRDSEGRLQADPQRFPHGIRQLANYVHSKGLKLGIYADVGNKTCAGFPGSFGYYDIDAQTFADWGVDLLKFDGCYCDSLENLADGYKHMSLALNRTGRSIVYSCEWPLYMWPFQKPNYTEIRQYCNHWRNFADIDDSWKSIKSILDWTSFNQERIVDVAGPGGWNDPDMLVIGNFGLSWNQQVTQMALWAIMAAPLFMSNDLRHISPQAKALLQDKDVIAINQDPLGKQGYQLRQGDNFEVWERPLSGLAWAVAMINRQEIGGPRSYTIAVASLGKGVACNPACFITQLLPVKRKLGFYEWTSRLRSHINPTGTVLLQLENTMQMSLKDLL
Alpha-galactosidase (Coffea arabica), sequence (Q42656 whole entry, looked up): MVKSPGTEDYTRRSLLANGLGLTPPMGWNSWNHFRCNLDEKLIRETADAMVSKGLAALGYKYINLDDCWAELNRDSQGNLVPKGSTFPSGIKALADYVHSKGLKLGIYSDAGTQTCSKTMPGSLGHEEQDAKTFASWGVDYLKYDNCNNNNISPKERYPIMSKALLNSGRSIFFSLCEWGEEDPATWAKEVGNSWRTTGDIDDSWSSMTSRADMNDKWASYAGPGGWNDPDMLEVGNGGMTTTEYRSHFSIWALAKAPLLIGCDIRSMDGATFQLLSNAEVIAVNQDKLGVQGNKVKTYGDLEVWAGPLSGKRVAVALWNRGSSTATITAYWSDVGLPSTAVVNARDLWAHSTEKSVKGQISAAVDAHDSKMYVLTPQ

In the case of `C[N+](C)(C)CCOC(=O)CBr`, the compound was classed as inactive in [1], in assay [2] and in assay [3].

Turning to `ClCC1CO1` (stereo unspecified), the Potency result in assay [4], in [5], in [6], in [7], in assay [8] and in assay [9] was “inactive” in each case. Moreover, the Potency result in assay [10], in assay [11], in [12], in [13], in [14] and in assay [15] was “inactive” throughout. Further, the Potency result in assay [16] was “inactive”.

Regarding `[O]=[Cr](=[O])([OH])[O][Cr](=[O])(=[O])[OH]`, the Potency is 12.6 µM (active) and 10 µM (active) in assay [4]; 15.8 µM (active) and 12.6 µM (active) in assay [5]; 12.6 µM (active) and 15.8 µM (active) and 10 µM (active) in assay [6]; 12.6 µM (active) and 15.8 µM (active) and 10 µM (active) in [7]; 10 µM (active) and 12.6 µM (active) and 7.94 µM (active) in assay [8]; 12.6 µM (active) and 10 µM (active) in assay [9]. The Potency in [10] was 10 µM (active) and 7.94 µM (active); in [11], 12.6 µM (active) and 15.8 µM (active) and 7.94 µM (active); in [12], 10 µM (active) and 12.6 µM (active); in assay [17] it was 7.94 µM (active) and 12.6 µM (active); in assay [13], 15.8 µM (active) and 10 µM (active); in assay [18], 12.6 µM (active) and 15.8 µM (active) and 10 µM (active). The Potency in assay [14] is 15.8 µM (active) and 20 µM (active) and 12.6 µM (active); in assay [16] it was “inactive and 39.8 µM (active)”. In assay [15], the Potency entry is “inactive”.

`O=[N+]([O-])c1ccccc1`: the Potency entry in [4], in [5], in assay [6], in [7], in [8] and in [9] was “inactive” throughout. Also, the Potency entry in [10], in assay [11], in assay [12], in assay [17], in assay [13] and in assay [18] was “inactive” each time. Also, the Potency result in assay [14], in [15] and in assay [16] was “inactive” throughout.

As to `S=C=S`, the Potency result in assay [4], in [5], in assay [6], in assay [7], in [8] and in assay [9] was “inactive” throughout. Besides, the Potency result in assay [10], in assay [11], in [12], in assay [17], in assay [13] and in assay [18] was “inactive” in each case. The Potency entry in assay [14], in assay [15] and in [16] was “inactive” throughout.

For the compound `c1ccc2c(c1)[I+]c1ccccc1-2`, the compound was classed as inactive in assay [1] and in [3].

For `CN1CCc2cc(O)cc3c2[C@H]1Cc1ccc(O)c(O)c1-3`, the call in [1] and in [3] was inactive.

As to `O=C(O)C(Cl)(Cl)Cl`, the Potency entry in [4], in assay [5], in [6], in assay [7], in [8] and in assay [9] was “inactive” each time. In addition, the Potency result in assay [10], in assay [11], in assay [12], in [17], in assay [13] and in assay [18] was “inactive” each time. For the same compound, the Potency result in assay [14], in [15] and in [16] was “inactive” in each case.

Consider `O=[N+]([O-])c1ccc2nc(N3CCNCC3)ccc2c1`, for which the call in assay [1] and in assay [3] was inactive.

`[Cl-].[Cl-].[Hg+2]`: the Potency in assay [4] is 10 µM (active); in assay [5], 15.8 µM (active); in assay [6], 20 µM (active); in [7], 15.8 µM (active); in [8] it was 6.31 µM (active); in [10] it was 316 nM (active). Besides, the Potency in assay [17] was 5.01 µM (active); in [13], 3.16 µM (active); in assay [18], 398 nM (active); in [14], 20 µM (active); in assay [15], 1.26 µM (active); in assay [16], 3.16 µM (active).

Regarding `CC(C)(C)c1cc(C=C(C#N)C#N)cc(C(C)(C)C)c1O`, the compound was classed as inactive in assay [1], in assay [2] and in assay [3].

Take `CCN(CCCl)Cc1ccccc1Br`: the compound was classed as inactive in assay [1], in assay [2] and in assay [3].

Take `COc1ccc2c(c1)/C(=C/c1cnc[nH]1)C(=O)N2`: the result in assay [1] and in assay [3] was inactive.

Turning to `C[C@@H]1[C@@H]2Cc3ccc(O)cc3[C@@]1(C)CCN2CC1CC1`, the compound was called inactive in assay [1] and in assay [3].

Turning to `C[C@]12CCC(=O)C[C@@H]1CC[C@@H]1[C@@H]2CC[C@]2(C)[C@@H](O)CC[C@@H]12`, the Potency entry in assay [4], in [5], in assay [6], in assay [7], in assay [8] and in assay [9] was “inactive” in each case. Besides, the Potency entry in [10], in [11], in assay [12], in assay [17], in assay [13] and in assay [18] was “inactive” throughout. In addition, the Potency result in [14], in [15] and in [16] was “inactive” throughout.

Regarding `C[N+]1(C)[C@@H]2CC[C@H]1CC(OC(=O)c1c[nH]c3ccccc13)C2` (stereo partly specified), the compound was classed as inactive in assay [1] and in [3].
